RecA splice inh: blocks M. tuberculosis RecA intein splicing; AID 2221; inhibition, % (test concentration not listed); P9WHJ3; 290,000 compounds, 0.75% hits; cell-free RecA intein splicing, fluorescence; in the data active means inhibition above about 30%
Target sequence (P9WHJ3 whole entry, looked up, canonical isoform): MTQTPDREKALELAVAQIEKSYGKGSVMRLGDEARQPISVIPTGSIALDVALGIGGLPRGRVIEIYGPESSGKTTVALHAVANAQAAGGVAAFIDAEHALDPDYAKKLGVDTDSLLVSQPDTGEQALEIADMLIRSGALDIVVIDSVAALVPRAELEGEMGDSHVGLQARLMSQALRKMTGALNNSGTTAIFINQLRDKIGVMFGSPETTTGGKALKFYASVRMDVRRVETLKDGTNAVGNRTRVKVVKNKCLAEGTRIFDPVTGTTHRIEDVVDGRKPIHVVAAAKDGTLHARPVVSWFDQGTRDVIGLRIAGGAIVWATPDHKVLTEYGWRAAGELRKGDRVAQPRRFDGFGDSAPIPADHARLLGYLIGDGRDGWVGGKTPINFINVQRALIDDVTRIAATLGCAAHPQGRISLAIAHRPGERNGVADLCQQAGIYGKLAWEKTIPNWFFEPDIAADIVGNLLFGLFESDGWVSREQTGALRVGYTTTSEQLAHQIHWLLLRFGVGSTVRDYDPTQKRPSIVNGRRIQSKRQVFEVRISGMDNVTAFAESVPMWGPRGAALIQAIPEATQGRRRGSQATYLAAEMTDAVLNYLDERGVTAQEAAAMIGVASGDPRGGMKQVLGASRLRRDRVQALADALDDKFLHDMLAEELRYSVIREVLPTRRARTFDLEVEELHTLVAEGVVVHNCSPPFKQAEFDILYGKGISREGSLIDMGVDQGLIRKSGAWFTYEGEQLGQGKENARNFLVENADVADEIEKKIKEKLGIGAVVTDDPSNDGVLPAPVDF
Mtb hypoxia inh: inhibitors of hypoxia-regulated fluorescent reporter in Mycobacterium tuberculosis; fluorescence inhibition, % (no concentration beside the values); M. tuberculosis hypoxia-regulated fluorescent reporter, fluorescence; 300,000 compounds, 0.1% hits; in the data active means fluorescence inhibition mostly above about 23%, no sharp cut-off; inactive means mostly below about 17%
PrP UTR inh: suppresses PrP 5' UTR mRNA reporter expression; inhibition, % (test concentration not listed); 340,000 compounds, 0.35% hits; cell-based PrP 5' UTR mRNA reporter, plate reader; in the data active means inhibition above about 52%
BJeLR viability: kills HRASV12-expressing BJeLR cells. BJeLR (HRASV12) viability, CellTiter-Glo ATP luminescence, 48 h. inhibition, % (no concentration beside the values). 300,000 compounds, 0.17% hits; in the data active means inhibition above about 50%
3CLpro inhibitor: SARS-CoV 3CLpro protease inhibition; P0C6X7; recombinant SARS-CoV 3CLpro, quenched FRET peptide cleavage; inhibition, % at 6 µM; 290,000 compounds, 0.14% hits; AID 1706; in the data active means inhibition above about 12%
PrPC TRFRET: reduces human prion protein on the cell surface. P04156. 370,000 compounds, 0.43% hits. inhibition, % at 13.8 µM. cell surface PrPC, TR-FRET read-out; in the data active means inhibition above about 24%
GFP chromo cs: counter-screen: blocks GFP chromophore formation. shares compounds with RecA splice inh. cell-free GFP chromophore formation, fluorescence. EC50, µM. 2,100 compounds, 83% hits; call rule not given here
Each line names hits and unclear results; the compound was inactive in the other large screens (follow-up assays come after a bar, where shown). Rows were chosen to be rich in hits. Some 1.4% of all compounds tested hit in one or more screens of this group.

COc1cccc(N2CCN(c3nc(C)c(C)c(=O)[nH]3)CC2)c1	none
COc1cc(/C=C2/SC(=S)N(Cc3ccccc3)C2=O)ccc1OS(C)(=O)=O	none
O=C(CC1CC=CCCC(=O)OC(c2ccccc2)CNC1=O)NCCO (stereo not given)	none (no result: RecA splice inh, PrP UTR inh, BJeLR viability, 3CLpro inhibitor, PrPC TRFRET)
CC(C)Cn1c(C(C)C)nc([N+](=O)[O-])c1S(=O)(=O)c1ccc(F)cc1	RecA splice inh 51.0 | GFP chromo cs inactive
COC(=O)c1nc(-c2ccc3c(n2)C(=O)C(N)=C(OC)C3=O)c(N)c(-c2ccc(OC)c(OC)c2O)c1C	RecA splice inh 93.6, BJeLR viability 64.4 | GFP chromo cs 0.845
Cc1cc(=O)n(CCCc2ccccc2)[nH]1	RecA splice inh 91.9 (no result: 3CLpro inhibitor) | GFP chromo cs 8.02
Cc1ccc(C2C(C#N)=C(N)Oc3n[nH]c(-c4cccnc4)c32)o1 (stereo not given)	RecA splice inh 53.0 | GFP chromo cs 37.9
O=C(NN=Cc1cccc([N+](=O)[O-])c1)C1CC(=O)N(c2ccc(Br)cc2)C1 (stereo not given)	none (no result: RecA splice inh, PrP UTR inh, BJeLR viability, 3CLpro inhibitor, PrPC TRFRET)
CCCc1nc([N+](=O)[O-])c(S(=O)(=O)c2ccccc2)n1CC(C)C	none
CN(C)C(=S)N=Nc1[nH]c2ccccc2c1O	RecA splice inh 58.6 (no result: PrP UTR inh) | GFP chromo cs 8.19
COc1ccc(Cn2c(O)c(/C=N/NC(=O)c3ccccc3O)c(=O)[nH]c2=O)cc1	RecA splice inh 30.7 | GFP chromo cs inactive
Cc1[nH]nc2c1C(c1cn[nH]c1-c1ccc(F)cc1)C(C#N)=C(N)O2 (stereo not given)	RecA splice inh 65.1 (no result: Mtb hypoxia inh) | GFP chromo cs 17.5
Cc1ccc(SCc2cc(=O)n(C)[nH]2)cc1	RecA splice inh 95.3 | GFP chromo cs 19.2
COc1ccc(-c2nnc(Sc3nc4ccccc4o3)c3ccccc23)cc1	RecA splice inh 53.3 | GFP chromo cs 1.52
Cc1ccc(S(=O)(=O)N2C(c3ccc(Cl)cc3)CC=C(C(=O)O)C2c2ccccc2F)cc1 (stereo not given)	none (no result: RecA splice inh, PrP UTR inh, BJeLR viability, 3CLpro inhibitor, PrPC TRFRET)
CN1CCSc2ccc(C(=O)NCc3ccccc3F)cc21	none
CCC1(C)Cc2ccccc2-c2nc[nH]c(=O)c21 (stereo not given)	none
CCc1ccc(NC(=O)CSc2ccc(-c3sc(C)nc3C)nn2)cc1	RecA splice inh 82.3 | GFP chromo cs inactive
CCOC(=O)C1(CCOc2ccccc2)CCN(Cc2ccc(O)c(Cl)c2)CC1	RecA splice inh 42.7 | GFP chromo cs inactive
O=C1c2ccccc2C(=O)c2[nH]cnc21	none (no result: Mtb hypoxia inh)
COc1ccc(CC(=O)NCc2ccc3c(c2)cc(C)n3C)cc1	none
CN(CC(=O)Nc1ccc(C#N)cc1)CC(=O)Nc1ccc(N2CCOCC2)cc1	none
N/C(=N\O)c1cn(Cc2ccccc2Cl)c2ccccc12	none (no result: Mtb hypoxia inh)
CCOc1ccc(C2C(C#N)=C(N)Oc3nc[nH]c(=O)c32)cc1 (stereo not given)	none
COc1cc(/C=C(\C#N)C(=O)c2c[nH]c3ccccc23)cc(OC)c1O	RecA splice inh 91.9 | GFP chromo cs 5.17
CCN(Cc1ccccc1)S(=O)(=O)c1ccc(C(=O)N(CCCN(C)C)c2nc3cc(C)cc(C)c3s2)cc1	RecA splice inh 31.4 (not shown: Mtb hypoxia inh, 3CLpro inhibitor) | GFP chromo cs inactive
CC(C)CC(CO)Nc1nc(Nc2cccc(Cl)c2)c2ncn(C(C)C)c2n1 (stereo not given)	none (no result: RecA splice inh, PrP UTR inh, BJeLR viability, 3CLpro inhibitor, PrPC TRFRET)
O=c1cc(-c2ccc(Cl)cc2)oc(=O)[nH]1	none
Cc1onc(-c2ccccc2)c1C(N)=O	none
Cc1cccc(N(Cc2ccccc2)C(=O)CCl)c1	RecA splice inh 58, Mtb hypoxia inh 36 | GFP chromo cs 9.9
CN(CCc1cnn(C)c1)C(=O)C1CCC(=O)N(CC2CCCCC2)C1 (stereo not given)	RecA splice inh 46.1 | GFP chromo cs inactive
CN1CCN(C(c2ccc(Cl)cc2)c2cc(Cl)c3cccnc3c2O)CC1 (stereo not given)	RecA splice inh 79.4 (no result: Mtb hypoxia inh) | GFP chromo cs 30.8
COc1ccc2c(Cl)c(C(=O)NN)sc2c1	none
CC(C)CC1C(=O)N2CCCC2[C@]2(O)O[C@](NC(=O)C3C=C4c5cccc6[nH]c(Br)c(c56)CC4N(C)C3)(C(C)C)C(=O)N12 (stereo not given in full)	none (no result: RecA splice inh, PrP UTR inh, BJeLR viability, 3CLpro inhibitor, PrPC TRFRET)
COc1cc(C=NNC(=O)NC2CCCCC2)cc(OC)c1O	none (no result: RecA splice inh, PrP UTR inh, BJeLR viability, 3CLpro inhibitor, PrPC TRFRET)
Nc1ccc2cn[nH]c2c1	RecA splice inh 77.8 (no result: Mtb hypoxia inh) | GFP chromo cs 21.6
CCOC(=O)C=c1sc(=Cc2ccc3cc(OC)ccc3c2)c(=O)n1CC(=O)NCc1ccc2c(c1)OCO2	none (no result: RecA splice inh, PrP UTR inh, BJeLR viability, 3CLpro inhibitor, PrPC TRFRET)
CNC(=O)CSc1nc(N)c2c3c(sc2n1)CCC3	none (no result: PrP UTR inh, BJeLR viability)
COc1ccc2c(c1OC)c(=O)n1c3ccc(OC(C)C(=O)NCCN4CCOCC4)cc3c3ccnc2c31 (stereo not given)	none (no result: Mtb hypoxia inh)
O=C(c1c[nH]c(C(=O)C(Cl)(Cl)Cl)c1)c1ccccc1Br	RecA splice inh 51.3 | GFP chromo cs 26.1
CCCCCCCN1CCC(=O)N(C(CO)Cc2ccccc2)CC1 (stereo not given)	none (no result: RecA splice inh, PrP UTR inh, BJeLR viability, 3CLpro inhibitor, PrPC TRFRET)
O=[N+]([O-])/C(C(Cl)=C(Cl)Cl)=C(/Sc1ccccc1)N1CCCCC1	RecA splice inh 33.7 | GFP chromo cs inactive
COc1ccc(OC)c(C(c2c(C)[nH][nH]c2=O)c2c(C)[nH][nH]c2=O)c1	RecA splice inh 94.8 | GFP chromo cs 0.43
Cc1cc(C)n(-c2ccc(NN=C(C#N)C#N)cc2)n1	RecA splice inh 57 | GFP chromo cs 19
CN1CCN(C(c2ccc(C(F)(F)F)cc2)c2cc(Cl)c3cccnc3c2O)CC1 (stereo not given)	RecA splice inh 44.5 (no result: Mtb hypoxia inh, PrP UTR inh) | GFP chromo cs 17.9
COCCn1c(C)cc(C2=NNC(=Nc3ccc(Cl)cc3Cl)SC2)c1C	none
CCCC(=O)Nc1ccc(C(=O)NNC(=S)NC(=O)c2cccs2)cc1	none
COC(=O)C(O)(c1c(C)[nH]n(-c2ccccc2)c1=O)C(F)(F)F (stereo not given)	RecA splice inh 92 (no result: Mtb hypoxia inh) | GFP chromo cs 7.5
Cc1cccc(NC(=S)N/N=C2/CCCCc3ccccc32)c1	RecA splice inh 30.0 (no result: Mtb hypoxia inh) | GFP chromo cs inactive
COC(CNC(=O)c1ccc2c3c(onc13)-c1ccccc1C2=O)OC	RecA splice inh 53 | GFP chromo cs 20
Cc1ccc2nc3c(c(C(=O)O)c2c1)CCC3	none
O=C(NCc1cccnc1)/C(=C\c1ccc(-c2cccc(Cl)c2)o1)S(=O)(=O)c1ccccc1	RecA splice inh 53.8 | GFP chromo cs 35.3
O=[N+]([O-])c1cc([N+](=O)[O-])c2c(=Nc3ccccc3)n(-c3ccccc3)n(O)c2c1	RecA splice inh 74.1 | GFP chromo cs 4.08
CCOc1cc(C2NC(=O)NC(c3ccccc3)=C2C(C)=O)ccc1OCC(N)=O (stereo not given)	none

Screens from PubChem BioAssay.
